In PubChem BioAssay (NCATS):
Several values for one entry are separate records, joined by “and”; a condition that tells them apart may be missing. Identical values can stand only once. Inconclusive results are not listed. A call without a number means that no potency is given here. A number with no mark means an inactive call. Activity calls are given as the source filed them. Calls come from the whole dose curve; as a rule, active = well fitted curve in the direction sought with a large enough effect; inconclusive = small, poorly fitted or top-dose-only effect, or another doubt; inactive = no such curve, though single readings can be large; an effect the other way counts as inactive or inconclusive.

What was measured:
[1] = molecular target: Cytochrome P450 3A7 (Homo sapiens) (UniProt P24462); assay: Cytochrome P450 family 3 subfamily A member 7 (CYP3A7) small molecule antagonists: luciferase biochemical qHTS assay (AID 1963596); note: nearly all actives have a fitted effect of over 40% in size
Cytochrome P450 3A7 (Homo sapiens), sequence (P24462 whole entry, looked up): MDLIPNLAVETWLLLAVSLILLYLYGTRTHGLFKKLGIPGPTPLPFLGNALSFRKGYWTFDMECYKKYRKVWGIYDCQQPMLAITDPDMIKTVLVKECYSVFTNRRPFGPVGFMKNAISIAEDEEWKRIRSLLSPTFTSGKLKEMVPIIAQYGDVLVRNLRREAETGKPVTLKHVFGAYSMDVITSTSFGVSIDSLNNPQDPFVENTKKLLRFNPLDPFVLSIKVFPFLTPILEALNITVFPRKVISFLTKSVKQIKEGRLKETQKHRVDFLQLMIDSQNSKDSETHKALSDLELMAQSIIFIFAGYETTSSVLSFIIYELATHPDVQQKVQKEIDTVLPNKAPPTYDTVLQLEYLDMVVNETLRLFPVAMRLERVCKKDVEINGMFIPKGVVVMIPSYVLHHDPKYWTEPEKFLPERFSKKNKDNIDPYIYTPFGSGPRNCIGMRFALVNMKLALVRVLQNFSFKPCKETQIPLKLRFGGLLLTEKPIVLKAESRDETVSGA
Procedure, shortened: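 In this luminescent screen, enzyme and proluciferin substrate meet test compound for 10 min before NADPH regeneration solution drives a 1 h room-temperature reaction; detection reagent halts turnover and luminescence is read 20 min later.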

[2] = Viability qHTS for spleen associated tyrosine kinase inhibitor (SYKi) naive MV4-11 cells (AID 1963823); note: nearly all actives have a fitted effect of over 40% in size; note: potency is the fitted concentration of half-maximal effect
Procedure, shortened: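 Cells: MV4-11, SYK inhibitor naive, 500 per well. Treatment: library compounds, 72 hr, 37 C, 5% CO2. Read-out: CellTiter-Glo luminescence after 10 min RT.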

[3] = Viability qHTS for spleen associated tyrosine kinase inhibitor (SYKi) drug resistant MV4-11 cells (AID 1963824); note: nearly all actives have a fitted effect of over 35% in size; note: potency is the fitted concentration of half-maximal effect
Procedure, shortened: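 SYK-inhibitor-resistant MV4-11 AML cells were seeded at 500 per well onto compound and cultured 72 hours (37 °C, 5% CO2). CellTiter-Glo was then added, and after 10 min at room temperature, luminescence gave viability.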

[4] = Quantitative highthroughput screen to assess conditional lethalithy of NOMO1 cells grown in RPMI1640 with untreated serum (RPMI+s) (AID 1963876); note: nearly all actives have a fitted effect of over 35% in size; note: potency is the fitted concentration of half-maximal effect
Procedure, shortened: (§1)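 Each medium arm—HPLM with 10% dialyzed FBS, or RPMI1640 with 5 mM glucose and 10% untreated or dialyzed FBS—was screened against an 11-point, 3-fold compound titration for 48 h at 37 °C, with CellTiter-Glo luminescence as endpoint.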

[5] = Quantitative highthroughput screen to assess conditional lethalithy of NOMO1 cells grown in RPMI1640 with dialyzed fetal bovine serum (RPMI+ds) (AID 1963877); note: nearly all actives have a fitted effect of over 30% in size; note: potency is the fitted concentration of half-maximal effect; for Viability: series mostly up to about 46 µM
Procedure, shortened: as §1

[6] = Quantitative highthroughput screen to assess conditional lethalithy of NOMO1 cells grown in Human Plasma-Like Medium with dialyzed fetal bovine serum (HPLM+ds) (AID 1963878); note: nearly all actives have a fitted effect of over 35% in size; note: potency is the fitted concentration of half-maximal effect
Procedure, shortened: as §1

[7] = Quantitative highthroughput screen to assess conditional lethalithy of P12 Ichikawa cells grown in Human Plasma-Like Medium with dialyzed fetal bovine serum (HPLM+ds) (AID 1963879); conditions: Potency: viability; note: nearly all actives have a fitted effect of over 35% in size; note: potency is the fitted concentration of half-maximal effect; for Viability: series mostly up to about 46 µM
Procedure, shortened: as §1

[8] = Quantitative highthroughput screen to assess conditional lethalithy of P12 Ichikawa cells grown in RPMI1640 with dialyzed fetal bovine serum (RPMI+ds) (AID 1963880); conditions: Potency: P12-Ichikawa viability; note: nearly all actives have a fitted effect of over 35% in size; note: potency is the fitted concentration of half-maximal effect
Procedure, shortened: as §1

[9] = Quantitative highthroughput screen to assess conditional lethalithy of P12 Ichikawa cells grown in RPMI1640 with untreated serum (RPMI+s) (AID 1963881); conditions: Potency: viability; note: nearly all actives have a fitted effect of over 35% in size; note: potency is the fitted concentration of half-maximal effect; for Viability: series mostly up to about 46 µM
Procedure, shortened: as §1

[10] = Quantitative highthroughput screen to assess conditional lethalithy of SEM cells grown in Human Plasma-Like Medium with dialyzed fetal bovine serum (HPLM+ds) (AID 1963882); note: nearly all actives have a fitted effect of over 35% in size; note: potency is the fitted concentration of half-maximal effect; for Viability: series mostly up to about 46 µM
Procedure, shortened: as §1

[11] = Quantitative highthroughput screen to assess conditional lethalithy of SEM cells grown in RPMI1640 with unreated serum (RPMI+s) (AID 1963883); note: nearly all actives have a fitted effect of over 35% in size; note: potency is the fitted concentration of half-maximal effect
Procedure, shortened: as §1

[12] = Quantitative highthroughput screen to assess conditional lethalithy of SEM cells grown in RPMI1640 with dialyzed fetal bovine serum (RPMI+ds) (AID 1963884); note: nearly all actives have a fitted effect of over 35% in size; note: potency is the fitted concentration of half-maximal effect; for Viability: series mostly up to about 46 µM
Procedure, shortened: as §1

[13] = Cellular viability qHTS for adrenocortical cancer (ACC) cell line SW-13 (AID 1963989); conditions: SW-13 ACC cells viability, CellTiter-Glo, 48 h; activity (max response): active compounds read low;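 note: cells grown in serum-free medium with ITS supplement; nearly all actives have a fitted effect of over 65% in size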
Procedure, shortened: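 48 h treatment, SW-13 in ITS/DMEM serum-free; doses up to 46 uM; readout CellTiter-Glo luminescence; curve fit four-parameter logistic.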

[14] = Cellular viability qHTS for adrenocortical cancer (ACC) cell line NCI-H295R (AID 1963990); note: nearly all actives have a fitted effect of over 60% in size
Procedure, shortened: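 Compound titrations (up to 46 uM final) are applied to NCI-H295R cultures for 48 h at 37C. Viable cell number is estimated by CellTiter-Glo signal, normalised to DMSO and doxorubicin controls.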

Row | SMILES | Potency [1] | Potency [2] | Potency [3] | Potency [4] | Potency [5] | Potency [6] | Potency [7] | Potency [8] | Potency [9] | Potency [10] | Potency [11] | Potency [12] | activity (max response) [13] | Potency [14]
1 | CC(C[N+](C)(C)C)OC(N)=O (stereo unspecified) | inactive | inactive | inactive | inactive | inactive | inactive | inactive | inactive | inactive | inactive | inactive | inactive | 2.28% and -2.17% | inactive
2 | O=C(c1ccccc1)c1ccc2n1CCC2C(=O)O (stereo unspecified) | inactive | inactive | inactive | inactive | inactive | inactive | 2.35 µM (active) | 4.18 µM (active) | 3.72 µM (active) | – | – | 4.69 µM (active) | 8.29% and -6.52% | inactive
3 | COc1ccc(-c2ccc3cc(C(=O)O)ccc3c2)cc1C12CC3CC(CC(C3)C1)C2 | inactive | 211 nM (active) | 1.32 µM (active) | inactive | inactive | inactive | inactive | inactive | inactive | – | – | inactive | -2.5% and -9.37% | inactive
4 | CNC1CCCN(c2c(F)cc3c(=O)c(C(=O)O)cn(C4CC4)c3c2OC)C1 (stereo unspecified) | inactive | inactive | inactive | inactive | inactive | inactive | inactive | – | inactive | inactive | inactive | inactive | 2.01% and 5.57% | inactive
5 | NC(=O)c1cccnc1 | inactive | inactive | inactive | inactive | inactive | inactive | inactive | inactive | inactive | 16.6 µM (active) | – | – | -8.19% and 2.22% | inactive
6 | CNS(=O)(=O)CCc1ccc2[nH]cc(C3CCN(C)CC3)c2c1 | inactive | inactive | inactive | inactive | inactive | inactive | inactive | inactive | inactive | inactive | inactive | inactive | -14.7% | inactive
7 | Cc1nc2c([nH]1)CCN(C(=O)c1ccc(NC(=O)c3ccccc3-c3ccccc3)cc1)c1ccccc1-2 | inactive | 18400 nM (active) | 13.2 µM (active) | inactive | inactive | inactive | inactive | inactive | inactive | inactive | inactive | inactive | -19.1% | inactive
8 | N=C(N=C(N)N)N1CCOCC1 | inactive | inactive | inactive | inactive | inactive | inactive | inactive | inactive | inactive | inactive | inactive | – | -4.25% | inactive
9 | N=c1nc(N2CCCCC2)cc(N)n1O | inactive | inactive | inactive | inactive | inactive | inactive | inactive | inactive | inactive | – | – | – | 5.33% | inactive
10 | CN(C)CCc1c[nH]c2ccc(C[C@H]3COC(=O)N3)cc12 | inactive | inactive | inactive | 16.6 µM (active) | 20.9 µM (active) | 13.2 µM (active) | 7.43 µM (active) | 10.5 µM (active) | 10.5 µM (active) | 9.35 µM (active) | 4.69 µM (active) | 9.35 µM (active) | 12.9% | inactive
11 | O=C(NC(Cc1cc(=O)[nH]c2ccccc12)C(=O)O)c1ccc(Cl)cc1 (stereo unspecified) | inactive | inactive | inactive | inactive | inactive | inactive | inactive | inactive | inactive | inactive | inactive | inactive | 7.09% and -3.01% | inactive
12 | OC[C@H]1O[C@@H](OCCc2ccc(O)cc2)[C@H](O)[C@@H](O)[C@H]1O | inactive | inactive | inactive | inactive | inactive | inactive | inactive | inactive | inactive | inactive | – | inactive | -16.3% | –
13 | NS(=O)(=O)c1cc(Cl)c(Cl)c(S(N)(=O)=O)c1 | inactive | inactive | inactive | inactive | inactive | inactive | inactive | inactive | inactive | – | – | – | -6.34% | inactive
14 | Clc1cccc(Cl)c1NC1=NCCN1 | inactive | inactive | inactive | inactive | inactive | inactive | inactive | inactive | inactive | inactive | inactive | inactive | 13.1% | inactive
15 | COc1cc2ncnc(Nc3cc(Br)c(O)c(Br)c3)c2cc1OC | inactive | 11.8 µM (active) and 11.6 µM (active) | 13.2 µM (active) and 9.2 µM (active) | inactive | inactive | inactive | inactive | inactive | inactive | inactive | inactive | – | – | inactive
16 | Nc1cc(C(Cl)=C(Cl)Cl)c(S(N)(=O)=O)cc1S(N)(=O)=O | inactive | inactive | inactive | 7.43 µM (active) | 7.43 µM (active) | 1.87 µM (active) | 1.18 µM (active) | 5.26 µM (active) | 7.43 µM (active) | 7.43 µM (active) | 2.96 µM (active) | 4.18 µM (active) | -17% and 6.7% | inactive
